Results on 21 compounds are retold here after PubChem BioAssay (NCATS).

Structures are written as SMILES. Values joined by “and” are separate entries in the source; they are usually repeats but may differ in a detail not shown here. Equal entries are not always repeated. Inconclusive results are not listed. More than one record can exist for a structure, and the calls need not agree. Values without a mark were called inactive. Active and inactive are the calls of the source. Calls follow the shape of the dose curve; as a rule, active = well fitted inhibition curve with a large enough effect; inconclusive = small, poorly fitted or top-dose-only effect; inactive = flat fitted curve, though single readings scatter.

Assay [1] has as its system CRL-7250. The experiment in a line: Cytotoxic Profiling of Annotated Libraries Using Quantitative High-Throughput Screening (AID 1296008). Also: potency is read from the fitted curve at half-maximal effect. As to max response: % is scaled to controls: 0 for no effect and ±100 for the full control effect. The settings on record: Five cell lines viability, CellTiter-Glo ATP luminescence, 48-72 h; max response: hits give low values. An outline of the steps: (§1)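 Cells exposed to compounds for 48 or 72 hr at 37 degrees Celsius. Viability read as ATP-coupled luminescence with CellTiter-Glo after 10 min at room temperature.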
Background: ATP-based viability assays read luminescence as a measure of living cells.

In assay [2] the test system is HEK293. Described as above. The settings on record: Five cell lines viability, CellTiter-Glo ATP luminescence, 48-72 h; max response: hits give low values. Summed up:
as §1

Assay [3] has as its system HaCat. Described as above. The settings on record: Five cell lines viability, CellTiter-Glo ATP luminescence, 48-72 h; max response: hits give low values. An outline of the steps:
as §1

In assay [4] the test system is KB-3-1. Described as above. The settings on record: Five cell lines viability, CellTiter-Glo ATP luminescence, 48-72 h; max response: hits give low values. An outline of the steps:
as §1

Assay [5] deals with PC49. The experiment in a line: qHTS profiling for inhibitors of Plasmodium falciparum proliferation (AID 504749).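 Also: 0% = DMSO vehicle and full inhibition = artemisinin control.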 The settings on record: P. falciparum in erythrocytes, SYBR Green DNA, 72 h; series mostly up to 28.7 µM. Summed up:
(§2)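 SYBR Green fluorescence (ex 485 nm, em 535 nm) reports parasite DNA after 72 h compound exposure of infected red cells at 0.3% parasitemia, 2.5% hematocrit; signal normalized to 0.29 uM artemisinin and vehicle wells.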

Assay [6] deals with SC27B. The assay is described as above. The following applies: P. falciparum in erythrocytes, SYBR Green DNA, 72 h; series mostly up to 28.7 µM. An outline of the steps: as §2
For assay [7], the system named is TAB109. The assay is described as above. The settings on record: P. falciparum in erythrocytes, SYBR Green DNA, 72 h; series mostly up to 28.7 µM. Summed up: as §2
The test system of assay [8] is TAB113. Described as above. The settings on record: P. falciparum in erythrocytes, SYBR Green DNA, 72 h; series mostly up to 28.7 µM. Summed up: as §2
The test system of assay [9] is TAB165. The assay is described as above. The settings on record: P. falciparum in erythrocytes, SYBR Green DNA, 72 h; series mostly up to 28.7 µM. Summed up: as §2
The test system of assay [10] is W2. The description is as above. The following applies: P. falciparum in erythrocytes, SYBR Green DNA, 72 h; series mostly up to 28.7 µM. Summed up: as §2
Also: nearly all actives have a fitted effect of over 60% in size.

In the case of `NC1=N[C@@]2(c3cc(NC(=O)c4ccc(F)cn4)ccc3F)COC[C@@H]2CS1`, the compound was called inactive in assay [1]. The max response in assay [2] is -6.98%; in assay [3] it was -6.87%; in [4], 8.68%.
As to `CC(C)(C)c1cc(C(=O)O)c(NC(=O)Nc2ccc3[nH]ncc3c2)s1`, the max response is -5.25% and -2.72% in [1]; -1.74% and 1.5% in assay [2]; -3.43% in assay [3]; -9% in assay [4]. In addition, the outcome in assay [3] and in assay [4] was inactive.
As for `O=C1C[C@@H](c2ccc(O)cc2)Oc2cc(O)cc(O)c21`, the max response in assay [1] is -1.31%; in assay [2], -0.968%; in assay [3] it was 2.46%; in [4], 7.82%.
In the case of `O=C(O)Cc1cccc2ccccc12`, the result in [5], in [7], in assay [1] and in assay [3] was inactive. Also, the Potency entry in assay [6], in assay [8], in assay [9] and in [10] was “inactive” throughout. The max response in assay [2] is 0.788% and 3.55%; in assay [3], -10.3%; in [4], 13.8% and -7.33%.
With `COc1cccc(-c2cc(=O)c3ccccc3o2)c1N`, the max response in assay [1] was -6.48%; in [2], -10.3%; in assay [3], -7.74%; in [4], -0.147%.
As for `CC(C)[C@H](CO)Nc1nc(Nc2ccc(C(=O)O)c(Cl)c2)c2ncn(C(C)C)c2n1`, the result in assay [1], in [3] and in [4] was inactive. In addition, the values for the max response in assay [2] and in assay [3] were 1.29% and 4.58%, respectively.
`CC=C(C)C(=O)O[C@H]1C(C)=C[C@]23C(=O)[C@@H](C=C(CO)[C@@H](O)[C@]12O)[C@H]1[C@@H](C[C@H]3C)C1(C)C`: the max response in [1] was 2.46%; in assay [4], -20.1%. Moreover, the Potency in assay [2] was 26400 nM (active). Besides, the result in assay [3] was inactive.
Regarding `Cc1c[nH]c(C=C2C(=O)Nc3ccccc32)c1CCC(=O)O`, the Potency was 6620 nM (active) in assay [1] and 3320 nM (active) in [2]. Further, in assay [3], the result was inactive. Moreover, in [4], the max response is -13.5%.
For `CCOc1ccc(Nc2nc(-c3c(C)nc4ccccn34)cs2)cc1`, the Potency was 146 nM (active) in assay [1]; 46.1 nM (active) in [2]; 33.2 nM (active) and 32.6 nM (active) in [4]. For the same compound, the max response in [3] was 3.42%. Moreover, in assay [3], the result was inactive.
On to `CCn1cc(C(=O)O)c(=O)c2ccc(C)nc21`, for which the max response was 4.8% and -5.54% in [1]; -12% and -6.11% in [4]. The compound was classed as inactive in assay [2] and in assay [3].
As to `c1cc(-c2sc(-c3ccncc3)c(-c3ccncc3)c2-c2ccncc2)ccn1`, the max response was -2.98% in assay [1], -5.01% in assay [2] and 6.28% in assay [4]. In addition, the compound was called inactive in [3].
Turning to `O=c1cc(-c2cccc3c2Sc2ccccc2S3)oc(N2CCOCC2)c1`, the compound was classed as inactive in assay [1], in assay [2] and in [4]. Also, the max response in assay [3] was -21.6%.
Regarding `COc1cc(N2CCC(N3CCN(C)CC3)CC2)ccc1Nc1ncc(Cl)c(Nc2ccccc2S(=O)(=O)C(C)C)n1`, the Potency in assay [1] is 1460 nM (active); in assay [2], 1160 nM (active); in [3], 3660 nM (active); in assay [4] it was 920 nM (active).
For the compound `COC1CCC(N(C(=O)C2CCC(C)CC2)c2cc(C3=CCCCC3)sc2C(=O)O)CC1` (stereo not given), the max response in assay [1] was -4.75%; in assay [2] it was -22.6%; in assay [3], -16%; in assay [4] it was -3.16%.
As for `CCOC(CN1C(=O)[C@](CC(=O)Nc2ccc(C)cc2)(NC(=O)Nc2ccc(C)cc2)c2ccccc21)OCC`, the max response in [1] is 2.73%; in assay [2], -3.95%; in [3] it was -19.2%; in assay [4] it was -11%.
For `NC(=O)NN=Cc1ccc([N+](=O)[O-])o1`, the compound was called inactive in assay [1] and in assay [3]. The max response is 1.13% in assay [2] and 2.76% in assay [4].
Turning to `Clc1ccc(-c2nc3sccn3c2C=NOCc2ccc(Cl)c(Cl)c2)cc1`, the figures for the max response in [1], in [2] and in assay [4] were -8.97%, -1.21% and -5.79%, respectively. In addition, the compound was classed as inactive in assay [3].
On to `OC[C@H]1O[C@@H](Oc2cc(O)cc(C=Cc3ccc(O)cc3)c2)[C@H](O)[C@@H](O)[C@H]1O`, for which the call in [1] and in assay [4] was inactive. Further, the max response is -2.18% in assay [2] and -6.02% in assay [3].
On to `O=C(Nc1c(Cl)cncc1Cl)c1ccc(OC(F)F)c(OCC2CC2)c1`, for which the values for the max response in [1] and in assay [2] were -6.52% and 0.493%, respectively. Also, the call in assay [3] and in assay [4] was inactive.
Consider `O=c1ccn([C@@H]2O[C@H](CO)[C@H](O)[C@H]2O)c(=O)[nH]1`, for which the max response in assay [1] was -5.18%. Further, the outcome in assay [2], in assay [3] and in assay [4] was inactive.
In the case of `CC1(C)CCC(CN2CCN(c3ccc(C(=O)NS(=O)(=O)c4ccc(NCC5CCOCC5)c([N+](=O)[O-])c4)c(Oc4cnc5[nH]ccc5c4)c3)CC2)=C(c2ccc(Cl)cc2)C1`, the max response is -2.21% and -9.69% in [1]; -5.37% and -6.15% in assay [2]; -24.1% and -27.2% in assay [3]; 0.966% in [4].
